PubChem BioAssay (NCATS)
Calls of active or inactive are those of the source. The rule behind the calls is not given here.

tested on: HIV-1 nucleocapsid protein NCp7 (binding to TG oligonucleotide); experiment: HIV Nucleocapsid (AID 346); details: HIV-1 NC / fluorescein-TGTGTGTG probe, fluorescence polarization;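 note: potency is for inhibitors that block NC binding and lower polarization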
Outline: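 NCp7 100 nM + fluorescein TG4xF 10 nM; Hepes pH 7.5/250mM NaCl/1uM ZnCl2/0.004% PEG 20000; 1 hr RT; FP, 45 s exposure; oligo-only wells as negative control.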
Potency is the fitted concentration of half-maximal effect.

Row | SMILES | Potency
1 | COc1ccccc1-c1cc(NCc2cccs2)ncn1 | > 20 µM (inactive)
2 | O=C(c1ccco1)N1CCC2(CCN(Cc3ccncc3)CC2)CC1 | > 20 µM (inactive)
3 | Cn1cccc1C(=O)N1CCC2(CCN(C(=O)Nc3cccc(C#N)c3)CC2)CC1 | > 20 µM (inactive)
4 | O=C(c1cccc(F)c1)N1CCC2(CC1)CN(Cc1ccccc1)C2 | > 20 µM (inactive)
5 | Cn1cccc1C(=O)N1CCC[C@@]2(CCN(c3ccncc3)C2)C1 | > 20 µM (inactive)
6 | CN(C)c1ncc2nc(-c3ccc(Cl)cc3)c(=O)n(Cc3cccs3)c2n1 | > 4 µM (inactive)
7 | CN(C)Cc1ccccc1-c1cncnc1NCc1cccnc1 | > 20 µM (inactive)
8 | O=S(=O)(c1ccccc1)N1CCC2(CCN(Cc3ccccc3)CC2)CC1 | > 20 µM (inactive)
9 | N#Cc1cccc(-c2cncnc2NCc2ccccc2)c1 | > 20 µM (inactive)
10 | Cc1noc(C)c1C(=O)N1CCC2(CC1)CN(Cc1cc(C(F)(F)F)cc(C(F)(F)F)c1)C2 | > 20 µM (inactive)
11 | CN(C)Cc1ccccc1-c1nccc(Nc2ccc(F)cc2)n1 | > 20 µM (inactive)
12 | CN1CCCC2(CCN(C(=O)c3cccc(F)c3)CC2)C1 | > 20 µM (inactive)
13 | O=c1c(-c2cc(F)cc(F)c2)nc2cncnc2n1-c1ccccc1 | > 20 µM (inactive)
14 | COCCn1c(=O)c(CCc2ccccc2)nc2cnc(N3CCNCC3)nc21 | > 20 µM (inactive)
15 | N#CCCn1c(=O)c(-c2cc(F)cc(F)c2)nc2cnc(N3CCOCC3)nc21 | > 20 µM (inactive)
16 | O=C(Oc1ccccc1)N1CCC2(CC1)CN(c1ccccc1)C2 | > 20 µM (inactive)
17 | FC(F)(F)c1ccccc1-c1cc(NCc2cccnc2)ncn1 | > 20 µM (inactive)
18 | CCNc1ncc2nc(C)c(=O)n(C3CC3)c2n1 | > 20 µM (inactive)
19 | COc1ccc(Oc2ncc3nc(C)c(=O)n(Cc4cccc(OC)c4)c3n2)cc1 | > 20 µM (inactive)
20 | CN(C)Cc1ccccc1-c1cc(Nc2ccccc2)ncn1 | > 20 µM (inactive)
21 | COCC(=O)N1CCC2(CCN(Cc3ccccc3)CC2)CC1 | > 20 µM (inactive)
22 | O=c1cnc2cnc(Oc3ccccc3)nc2n1C1CC1 | > 20 µM (inactive)
23 | O=C(Nc1cccc(F)c1)N1CC2(CCN(C(=O)c3cnccn3)CC2)C1 | > 20 µM (inactive)
24 | CN(C)Cc1ccccc1-c1cc(NCc2ccccc2)ncn1 | > 20 µM (inactive)
